Experimental data from publication PMC7826789 (International Journal of Molecular Sciences, 2021).

Experiments:
Conditions in all cases: Compound Concentration (nM):1000
NEK3 = test system: NEK3
NEK4 = test system: NEK4
NEK5 = test system: NEK5
NEK6 = test system: NEK6
NEK7 = test system: NEK7
NEK9 = test system: NEK9
NIK = test system: T1, NIK
T1 construct: gene MAP3K14

NIM1 = test system: T2, NIM1
T2 construct: gene MGC42105

NLK = test system: NLK
OSR1 = test system: T3, OSR1
T3 construct: gene OXSR1

PAK1 = test system: PAK1
PAK2 = test system: PAK2
PAK3 = test system: PAK3
PAK4 = test system: PAK4
PAK6 = test system: PAK6
PAK7 = test system: PAK7
PCTK1 = test system: T4, PCTK1
T4 construct: gene CDK16

PCTK2 = test system: T5, PCTK2
T5 construct: gene CDK17

PCTK3 = test system: T6, PCTK3
T6 construct: gene CDK18

PDGFRA = test system: PDGFRA
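Further: KINOMEscan scanMAX binding as percent activity remaining versus control; lower means stronger binding.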

SMILES	Percent Control (NEK3)	Percent Control (NEK4)	Percent Control (NEK5)	Percent Control (NEK6)	Percent Control (NEK7)	Percent Control (NEK9)	Percent Control (NIK)	Percent Control (NIM1)	Percent Control (NLK)	Percent Control (OSR1)	Percent Control (PAK1)	Percent Control (PAK2)	Percent Control (PAK3)	Percent Control (PAK4)	Percent Control (PAK6)	Percent Control (PAK7)	Percent Control (PCTK1)	Percent Control (PCTK2)	Percent Control (PCTK3)	Percent Control (PDGFRA)
CC(C)COC(=O)c1ccc2c(c1)/C(=C/Nc1ccc(S(N)(=O)=O)cc1)C(=O)N2 [GW416981X]	95%	90%	100%	100%	100%	83%	95%	86%	100%	100%	100%	100%	100%	100%	100%	97%	0.6%	16%	60%	55%
NS(=O)(=O)c1ccc(Nc2ncc(-c3ccccc3)o2)cc1 [GW572399X]	84%	100%	100%	100%	78%	100%	91%	96%	100%	100%	100%	100%	86%	100%	87%	100%	3.8%	100%	100%	8.8%
CCS(=O)(=O)c1ccc(OC)c(Nc2ncc(-c3cccc(F)c3)o2)c1 [GW621970X]	100%	100%	95%	100%	100%	100%	93%	100%	100%	100%	100%	100%	100%	100%	100%	100%	100%	100%	81%	49%
COc1ccccc1-c1cc(/C=C2\C(=O)Nc3ncc(Br)cc32)cc(Br)c1O [GW442130X]	100%	100%	100%	100%	100%	100%	100%	100%	100%	77%	100%	100%	67%	100%	100%	98%	79%	100%	100%	71%
O=C(Nc1n[nH]c2nc(-c3ccc(O)cc3)c(Br)cc12)C1CC1 [SB-725317]	100%	88%	100%	100%	86%	98%	100%	84%	54%	100%	89%	60%	71%	100%	100%	100%	24%	62%	77%	29%
CCn1c(-c2nonc2N)nc2c(C#CC(C)(C)O)nc(OCCNC)cc21.Cl [GSK949675]	100%	100%	100%	95%	100%	100%	1.5%	100%	100%	100%	100%	52%	100%	75%	60%	46%	82%	100%	100%	100%
O=C1Nc2ccc(C(=O)c3ccco3)cc2C1=Cc1cc(Cl)c(O)c(Cl)c1 [GW406108X]	100%	83%	100%	94%	100%	100%	100%	93%	100%	100%	100%	80%	100%	100%	80%	100%	100%	100%	91%	79%
Cl.O=C(O[C@H]1CN[C@H](C#Cc2cc3ncnc(Nc4ccc5c(cnn5Cc5ccccc5)c4)c3s2)C1)N1CCOCC1 [GSK200398A]	94%	100%	100%	100%	98%	95%	100%	89%	93%	100%	100%	100%	63%	100%	100%	89%	83%	96%	100%	83%
COc1cc(/C=N/Nc2ncnc3[nH]ncc23)ccc1O [GW578748X]	43%	98%	100%	100%	96%	100%	100%	37%	100%	100%	100%	97%	58%	100%	100%	100%	100%	100%	100%	7.6%
COc1cccc(-c2c[nH]c3c(N/N=C/c4ccncc4)ncnc23)c1 [GW814408X]	69%	100%	82%	100%	100%	100%	68%	92%	97%	100%	100%	94%	1.9%	100%	100%	100%	28%	75%	100%	8.2%
COc1ccc(COc2ccc(Cc3cnc(N)nc3N)cc2OC)cc1 [GW632580X]	97%	77%	100%	95%	77%	85%	94%	86%	100%	100%	100%	100%	62%	100%	92%	100%	84%	100%	73%	91%
COc1ccc2c(-c3ccnc(Nc4cccc(OC(F)(F)F)c4)n3)cnn2n1 [GW810372X]	22%	80%	7.6%	39%	3.6%	47%	96%	77%	81%	100%	100%	100%	100%	100%	96%	100%	100%	100%	99%	87%
CN(C)CCNC(=O)Nc1ccc(N(C)c2ccnc(Nc3ccc(CS(C)(=O)=O)cc3)n2)cc1.Cl [GW830900A]	63%	100%	91%	96%	93%	96%	88%	88%	82%	100%	99%	79%	2.1%	71%	90%	71%	100%	100%	100%	2%
Cl.O=C(Nc1ccc(Oc2ccc3[nH]c(NC(=O)c4ccccc4)nc3c2)cc1)Nc1cc(C(F)(F)F)ccc1F [GW709042A]	98%	83%	95%	92%	100%	20%	100%	88%	95%	100%	93%	90%	5.9%	100%	96%	100%	100%	100%	96%	35%
Cc1cc(O)cc(C)c1/C=C/c1cncc(C(N)=O)c1 [GW435821X]	89%	86%	100%	100%	100%	100%	100%	100%	92%	100%	99%	100%	84%	100%	98%	100%	100%	100%	93%	18%
COc1cc2ncnc(Nc3ccc4c(cnn4Cc4ccccc4)c3)c2cc1OC.Cl [GW282449A]	100%	100%	100%	100%	96%	100%	100%	100%	100%	100%	100%	100%	30%	100%	100%	100%	100%	100%	100%	83%
C/C(Nc1ccc(S(N)(=O)=O)cc1)=C1/C(=O)Nc2ccccc21 [GW335962X]	96%	77%	97%	100%	95%	95%	78%	86%	87%	94%	82%	80%	64%	89%	85%	100%	23%	100%	78%	6.1%
NS(=O)(=O)c1ccc(N/N=C2\C(=O)Nc3ccc(Cl)cc32)cc1 [GW280670X]	100%	100%	100%	100%	100%	100%	100%	100%	100%	100%	100%	100%	100%	100%	100%	100%	26%	100%	100%	28%
COc1ccc2cc(-c3c(-c4ccncc4)nc(-c4ccc(S(C)(=O)=O)cc4C)n3C)ccc2c1 [SB-633825]	65%	75%	35%	91%	65%	57%	53%	63%	81%	70%	87%	85%	12%	81%	97%	87%	74%	100%	100%	91%
COc1cc(N2CCN(C(C)C)CC2)ccc1Nc1nc(Nc2ccc(F)cc2C(=O)NC[C@@H](O)CO)c2cc[nH]c2n1 [GSK1392956A]	100%	100%	83%	100%	100%	100%	100%	96%	100%	89%	100%	100%	100%	100%	89%	67%	82%	100%	100%	91%
